Reference: PubChem BioAssay (NCATS)
“And” between values parts separate entries of the source, which are not always exact repeats. Equal entries are not always repeated. Records with an inconclusive call do not appear. The source made the active and inactive calls. Unless noted, calls follow the shape of the dose curve; as a rule, active = well fitted curve in the direction sought with a large enough effect; inconclusive = small, poorly fitted or top-dose-only effect, or another doubt; inactive = no such curve, though single readings can be large; an effect the other way counts as inactive or inconclusive.

Tests used:
[1] = target: Cellular tumor antigen p53 (Homo sapiens) (UniProt P04637); assay: Primary qHTS for small molecule compounds that upregulate eGFP-tagged delta133p53alpha (in N-terminal) cells. (AID 2060322); details: NCI-H358 eGFP-delta133p53alpha fluorescence, 24 h; activation: active compounds read high;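 also: cells pre-induced with doxycycline then dosed without doxycycline; series mostly up to about 56 µM; 0% = DMSO vehicle and 100% = reference activator; nearly all actives have a fitted effect of over 75% in size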
Chain of Cellular tumor antigen p53 (Homo sapiens) (P04637 whole entry, looked up): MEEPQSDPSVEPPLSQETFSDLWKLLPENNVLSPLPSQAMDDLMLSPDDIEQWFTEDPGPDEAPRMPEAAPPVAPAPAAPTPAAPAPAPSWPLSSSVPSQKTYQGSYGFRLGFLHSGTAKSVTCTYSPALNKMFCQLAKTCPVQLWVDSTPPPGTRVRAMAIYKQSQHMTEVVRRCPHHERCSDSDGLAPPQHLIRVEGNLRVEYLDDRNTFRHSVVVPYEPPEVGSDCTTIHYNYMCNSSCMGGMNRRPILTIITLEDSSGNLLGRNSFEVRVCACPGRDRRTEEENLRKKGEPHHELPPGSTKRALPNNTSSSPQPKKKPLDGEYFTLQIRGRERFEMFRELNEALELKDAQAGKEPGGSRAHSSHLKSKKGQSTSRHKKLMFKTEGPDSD
Summary of the method: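 NCI-H358 cells pre-induced 24 h with 10 ng/ml doxycycline for eGFP-delta133p53alpha, plated dox-free and exposed 24 h at 37C to titrated compounds. Fixed, Hoechst-stained; gated GFP peak intensity by laser scanning cytometry, normalized to DMSO (0%) and 57.5 uM 5-azacytidine (100%).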

[2] = target: Cellular tumor antigen p53 (Homo sapiens) (UniProt P04637); assay: Primary qHTS for small molecule compounds that upregulate eGFP-tagged delta133p53alpha (in C-terminal) cells. (AID 2060324);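 also: 0% = DMSO wells and 100% = 57.5 µM 5-azacytidine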
Summary of the method: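 Read-out: gated-cell GFP peak intensity (laser scanning cytometer), plate-normalized with DMSO as 0% activity, after 24 h compound exposure at 37C. Cells were C-terminal eGFP-tagged delta133p53alpha NCI-H358, doxycycline-induced (100 ng/ml, 24 h) before plating.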

[3] = target: Aldehyde dehydrogenase, mitochondrial (Homo sapiens) (UniProt P05091); assay: qHTS for Inhibitors of the Aldehyde Dehydrogenase Family (ALDH2) Validation screens (AID 2061302; active = well fitted inhibition curve with a large enough effect; title and protocol of this record describe different tests;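 also: plate controls were DMSO vehicle for no effect and maximal DPI positive control response for full effect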)
[4] = target: Retinaldehyde dehydrogenase 3 (Homo sapiens) (UniProt P47895); assay: qHTS for Inhibitors of the Aldehyde Dehydrogenase Family (ALDH1A3) Validation screen (AID 2061312); also: % is scaled to controls: 0 for no effect and ±100 for the full control effect; nearly all actives have a fitted effect of over 45% in size

N[C@H](CO)C(=O)O
inactive: activation [1] 9.85% | Potency [2] | Potency [3] | Potency [4]

CN(C)CCC=C1c2ccccc2CCc2ccccc21
inactive: activation [1] -12.6% and -30.9% | Potency [2] | Potency [3] | Potency [4]

O=C(O)CCCC[C@@H]1CCSS1
inactive: activation [1] -13.5% | Potency [2] | Potency [3] | Potency [4]

CC(C)NC[C@H](O)COc1cccc2[nH]ccc12
inactive: activation [1] 15.4% | Potency [2] | Potency [3] | Potency [4]

CC(C)(C)NCC(O)COc1cccc2[nH]c(=O)[nH]c12 (configuration not stated)
inactive: activation [1] -2.8% | Potency [2] | Potency [3] | Potency [4]

CCCN(CC1CC1)c1nc(C)nc(Nc2c(Cl)cc(Cl)cc2Cl)c1Cl
inactive: activation [1] -22.7% | Potency [2] | Potency [3] | Potency [4]

NC1(C(=O)O)CCCCC1
inactive: activation [1] 13.9% | Potency [2] | Potency [3] | Potency [4]

CC(C)(CO)Cc1cc(C(C)(C)C)c(O)c(C(C)(C)C)c1
inactive: activation [1] -20% | Potency [2] | Potency [3] | Potency [4]

O=C(CCSCc1ccco1)NNC(=O)N1Cc2ccccc2Oc2ccc(Cl)cc21
inactive: activation [1] 22% | Potency [2] | Potency [3] | Potency [4]

CN(C)c1nc(N)c(C(=O)N=C(N)N)nc1Cl
inactive: activation [1] -52.6% | Potency [2] | Potency [3] | Potency [4]

O=C(O)C1CCCNC1 (configuration not stated)
inactive: activation [1] -25.6% | Potency [2] | Potency [3] | Potency [4]

O=C(O)CCC(=O)N1CCCC1C(=O)O (configuration not stated)
inactive: activation [1] 8.81% | Potency [2] | Potency [3] | Potency [4]

NC(=O)CC[C@H](N)C(=O)O
inactive: activation [1] 18.7% | Potency [2] | Potency [3] | Potency [4]
